SMILES strings stand for the structures. Several values for one entry are separate records, joined by “and”; a condition that tells them apart may be missing. Identical values can stand only once. Records with an inconclusive call do not appear. More than one record can exist for a structure, and the calls need not agree. Activity calls are given as the source filed them. Unless noted, the call rests on the fitted dose curve; in most records, active means well fitted curve in the direction sought with a large enough effect; inconclusive means small, poorly fitted or top-dose-only effect, or another doubt; inactive means no such curve, though single readings can be large; an effect the other way counts as inactive or inconclusive.

For assay [1], the target named is Alpha-galactosidase (Coffea arabica) (UniProt Q42656). The assay is described as follows: Counterscreen for Glucocerebrosidase Inhibitors: qHTS Assay for Coffee Bean alpha-Galactosidase at pH 5.9 (AID 998).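 Further: plate controls were uninhibited enzyme for no effect and no-enzyme basal signal for full effect.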 In outline:
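Fluorogenic 4-MU substrate hydrolysis, 80 uM substrate and 2 nM coffee bean alpha-galactosidase, pH 5.9 citrate buffer, 20 min at room temperature, then NaOH/glycine stop. Titration 0.7 nM–77 uM, normalized to no-enzyme and enzyme controls, AC50 via Hill equation.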
A general note: The purpose of a counterscreen is to sort out artefacts and off-target activity.

Assay [2] can be described thus: qHTS Assay for Lipid Storage Modulators (AID 1519; calls by dose curve; further: potency means the concentration at half of the fitted maximal effect; on activity change, negative = inhibition: on the % scale 0 is the no-effect control and ±100 the full control effect). To be noted: Drosophila S3 cells, BODIPY lipid droplet/cell ratio, laser cytometry, cells loaded with oleic acid. In outline: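 Cells seeded at 5,000 per well were treated with compounds over a concentration series and loaded with oleic acid (400 uM, as added). Lipid droplet fluorescence (488 nm excitation, 500-530 nm channel) was read by laser-scanning cytometry and normalized to 20 uM Triacsin C.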

Assay [3] deals with DNA repair nuclease/redox regulator APEX1 (Homo sapiens) (UniProt P27695). The assay is described as follows: qHTS Validation Assay for Inhibitors of the Human Apurinic/apyrimidinic Endonuclease 1 (APE1) (AID 1705;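 further: TAMRA fluorescence gain over two minutes as APE1 cuts a quenched THF abasic duplex; on the % scale 0 is the no-effect control and ±100 the full control effect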). In outline:
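Activity read as rising fluorescence (598 nm emission, 525 nm excitation) from incision of a TAMRA/BHQ-2 duplex carrying a THF abasic site (50 nM). Compound and enzyme sat 15 min at RT before substrate start; signal change between first and third 60-s reads.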
Background: Quantitative high-throughput screening tests each substance at several concentrations.

A short description of assay [4]: Cell Viability - LYMP2-022 (AID 987).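 Further: 0% = DMSO alone and full effect = tetraoctylammonium bromide at 92 µM; nearly all actives have a fitted effect of over 55% in size.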 The essentials:
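Cells were seeded at 2500 per well, rested 5 hr at 37 C, and treated with titrated compounds for 24 hr at 37 C. Cellular ATP was then quantified by luciferase luminescence, and AC50 values were derived from Hill-modelled concentration-response curves.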

Assay [5] is described as follows: Cell Viability - LYMP2-026 (AID 989).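 Further: cells exposed to compound for 24 h at 37 °C; on the % scale 0 is the no-effect control and ±100 the full control effect; nearly all actives have a fitted effect of over 50% in size.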 In outline: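 Cells are seeded at 2500 per well and held 5 hr at 37 C. Compounds are added in concentration series for 24 hr, then CellTiter-Glo reagent is applied and luminescence read.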
A short description of assay [6]: Cell Viability - LYMP1-002 - Assay at 24 hr (AID 993). Further: on the % scale 0 is the no-effect control and ±100 the full control effect. The essentials:
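Acute toxicity is measured as concentration-dependent loss of cellular ATP in a human lymphoblastoid line (Coriell LYMP1-002) after 24 h treatment in complete medium. ATP is quantified by luciferase luminescence and AC50 derived by Hill modelling.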

Assay [7] can be described thus: Cell Viability - LYMP1-002 - Assay at 40 hr (AID 994).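 Further: 0% = DMSO only and full inhibition = 92 µM tetraoctylammonium bromide; nearly all actives have a fitted effect of over 60% in size.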 The essentials: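 Cells are plated at 2500 per well and rested 5 hr at 37 C. Compounds are added and incubated 40 hr at 37 C. CellTiter-Glo reagent is added for 30 min at room temperature before luminescence is read.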
In assay [8] the target is Alpha-galactosidase A (Homo sapiens) (UniProt P06280). Description: Counterscreen for Glucocerebrosidase Inhibitors: qHTS Assay for Human alpha-Galactosidase at pH 4.5 (AID 992). Further: 0% is about no effect. In outline: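 Fluorogenic 4-MU alpha-D-galactoside (80 uM) hydrolysis, 2 nM enzyme, pH 4.5 citrate buffer + 0.005% Tween-20; 20 min RT; NaOH/glycine pH 10 stop; Ex365/Em440. Compounds titrated 0.7 nM–77 uM; Hill-equation AC50.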

In assay [9] the target is alpha-glucosidase (Oryza sativa, rice) (UniProt Q653V4). The assay is described as follows: Counterscreen for Glucocerebrosidase Inhibitors: qHTS Assay for Rice alpha-Glucosidase at pH 5.0 (AID 997).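 Further: 0% = full activity with enzyme and -100% = basal without enzyme.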 In outline: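 Endpoint fluorogenic assay at pH 5.0: compounds (0.7 nM to 77 uM) titrated against 4 nM rice enzyme and 400 uM 4-MU-alpha-glucoside for 20 min at room temperature; NaOH/glycine stop, read ex 365/em 440 nm, Hill-fitted AC50.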

Assay [10] in a line: Validation of Assay for Modulators of Lamin A Splicing (AID 1459; active means well fitted curve in the direction sought with a large enough effect in the signal ratio; the % refers to the signal ratio;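 further: cells exposed to compound for two days before reading; 0% is about no effect; ratio rise marks activators and ratio drop marks inhibitors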). From the text: Hutchinson-Gilford Progeria Syndrome (HGPS) is a pediatric premature aging disease caused by a spontaneous mutation in the lamin A/C (LMNA) gene. The mutation activates a cryptic splice site in the LMNA pre-mRNA which results in production of a pre-lamin A protein that cannot be processed properly. The mutant protein accumulates in the nucleus and negatively affects numerous cellular functions. Correction of the splicing defect in HGPS patient cells using a targeted oligonucleotide (exo11) leads to reversal of the cellular disease phenotypes. To identify small molecule modulators of aberrant LMNA splicing, a homogenous assay was constructed in HeLa cells that used a GFP containing minigene to report on correction of aberrant splicing in lamin A and a RFP (DsRed2) to report on cell viability, uniformity and nonspecific effects on the assay signal. This assay was adapted to laser-scanning microplate cytometry (Acumen, TTP Labtech) where miniaturization of the assay to a 1,536-well plate format was possible.
Bowen, W. P.; Wylie, P. G. Application of Laser-Scanning Fluorescence Microplate Cytometry in High Content Screening. Assay Drug Dev Technol 2006;4:209-221.
Scaffidi P, Misteli T. Reversal of the cellular phenotype in the premature aging disease Hutchinson-Gilford progeria syndrome. Nat. Med. 2005;11:440-445.
NCGC Assay Protocol Summary:
Reagents/Controls: Stable clones expressing DsRed2 and lamin A-EGFP were generated by Cell and Molecular Technologies in S3 HeLa cells.
HeLa cells were prepared for the assay when they were 70-90% confluent. The cells were counted and resuspended in Opti-MEM I (no phenol red; Gibco), 2% FBS, 1% penicillin/ streptomycin (Gibco) at concentration of 120 cells/uL concentration. The suspension was passed through a Falcon basket filter with pore size 40um (Beckton Dickson).
Control titrations: column […] 1536-well plate contained a sixteen point titration (1:2 dilutions) in duplicate of ancitabine (Sigma: A8598) beginning at 40 uM final concentration. Column 2 contained a sixteen point titration (1:2 dilutions) of cycloheximide beginning at 1.4 mM final concentration. Column 3 contained ancitabine at 40 uM and column 4 contained was the vehicle control (0.5% DMSO final concentration).
5 uL of HeLa cells were plated in Aurora LoBase black clear bottom (cyclic-olefin polymer) 1536-well plates at a final density of 600 cells/well. Controls and library compounds were added with a 1536-well pin array using the Kalypsys pin-tool. The plates were then incubated for 48 hrs in a cell-culture incubator (37 °C; 5% CO2, 98% humidity). Following incubation the plates were read on the Acumen Explorer using the 488 nm laser. Data was collected on objects between 10 and 100 um in size. Cell objects were defined by a 15 um width x 10 um depth filter. The ratio of the total object intensity in PMT1 (500-530 nm emission; GFP) over PMT3 (575-640 nm emission; RFP) was calculated for analysis.
Keywords: NIH Roadmap, MLSCN, MLI, MLSMR, qHTS, NCGC, lamin A, Progeria, RNA splicing.

Setting [11] is: measured here: cell count channel max response.
[12] abbreviates: measured here: lipid channel max response.

Chain of DNA repair nuclease/redox regulator APEX1 (Homo sapiens) (P27695 whole entry, looked up): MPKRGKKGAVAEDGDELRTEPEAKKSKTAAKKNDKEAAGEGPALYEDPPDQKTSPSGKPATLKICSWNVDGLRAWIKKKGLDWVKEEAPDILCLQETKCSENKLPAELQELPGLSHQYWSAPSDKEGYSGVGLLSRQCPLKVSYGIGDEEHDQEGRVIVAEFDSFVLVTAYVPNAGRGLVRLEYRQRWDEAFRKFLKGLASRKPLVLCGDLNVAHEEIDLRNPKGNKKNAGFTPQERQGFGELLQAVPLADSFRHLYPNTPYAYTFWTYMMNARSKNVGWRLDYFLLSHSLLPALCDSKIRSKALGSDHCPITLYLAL
Chain of Alpha-galactosidase A (Homo sapiens) (P06280 whole entry, looked up): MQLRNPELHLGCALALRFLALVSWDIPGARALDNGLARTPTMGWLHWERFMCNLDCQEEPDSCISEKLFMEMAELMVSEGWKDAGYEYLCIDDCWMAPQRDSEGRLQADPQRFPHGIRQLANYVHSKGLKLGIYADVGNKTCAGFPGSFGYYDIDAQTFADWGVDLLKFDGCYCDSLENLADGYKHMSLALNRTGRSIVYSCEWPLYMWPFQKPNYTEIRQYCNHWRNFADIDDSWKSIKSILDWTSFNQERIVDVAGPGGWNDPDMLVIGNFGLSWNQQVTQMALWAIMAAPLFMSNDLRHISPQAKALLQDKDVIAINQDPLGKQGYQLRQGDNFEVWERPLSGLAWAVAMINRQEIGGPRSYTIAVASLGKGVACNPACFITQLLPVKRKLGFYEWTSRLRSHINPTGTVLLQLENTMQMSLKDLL
Chain of Alpha-galactosidase (Coffea arabica) (Q42656 whole entry, looked up): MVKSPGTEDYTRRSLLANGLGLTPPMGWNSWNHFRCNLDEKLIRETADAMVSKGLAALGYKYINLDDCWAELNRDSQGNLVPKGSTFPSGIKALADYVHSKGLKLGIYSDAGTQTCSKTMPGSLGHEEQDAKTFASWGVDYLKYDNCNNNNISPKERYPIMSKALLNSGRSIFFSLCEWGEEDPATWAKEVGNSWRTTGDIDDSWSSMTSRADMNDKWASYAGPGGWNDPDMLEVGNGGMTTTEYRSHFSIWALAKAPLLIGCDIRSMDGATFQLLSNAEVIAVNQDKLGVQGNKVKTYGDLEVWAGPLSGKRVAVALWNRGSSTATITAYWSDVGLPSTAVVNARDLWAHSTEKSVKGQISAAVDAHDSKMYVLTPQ

Consider `CC(C)C(=O)Nc1ccc([N+](=O)[O-])c(C(F)(F)F)c1`, for which, in assay [1], the call was inactive. For the same compound, the activity change, negative = inhibition in [2] (at 25.7 µM (top of the series)) is -0.701% (inactive); in assay [2] (at 57.5 µM (top of the series)) it was 9.96% (inactive). For the same compound, the max response in assay [2] (setting [11]) is -6.26% and 5.61%; in assay [2] (setting [12]), -1.94% and 19.5%.
For `CC(CCc1ccccc1)NC(C)C(O)c1ccc(O)cc1` (stereo unspecified), the call in assay [3] was inactive.
For the compound `O=c1c(O)c(-c2ccc(O)c(O)c2)oc2cc(O)cc(O)c12`, the compound was called inactive in assay [1]. Besides, the activity change, negative = inhibition in [2] (at 57.5 µM (top of the series)) was 8.54% (inactive). For the same compound, the Potency in [2] is 39.8 µM (active). The max response in assay [2] (setting [11]) is -77.5% and 18.5%; in assay [2] (setting [12]) it was -93.3% and 29.8%.
Take `CCC1(C2=NCCN2)Cc2ccccc2O1` (stereo unspecified): in assay [2] (at 57.5 µM (top of the series)), the activity change, negative = inhibition is -1.14% (inactive). In addition, the figures for the max response in [2] (setting [11]) and in [2] (setting [12]) were -3.38% and -2.07%, respectively. For the same compound, in assay [3], the compound was classed as inactive.
Regarding `CNCCCN1c2ccccc2CCc2ccccc21`, in assay [1], the compound was classed as inactive. The activity change, negative = inhibition in assay [2] (at 25.7 µM (top of the series)) is -4.5% (inactive); in assay [2] (at 57.5 µM (top of the series)) it was 0.465% (inactive). In addition, the max response was -2.23% and 21.3% in assay [2] (setting [11]); -6.66% and 25.9% in [2] (setting [12]).
On to `CC(C)CC(N(C)C)C1(c2ccc(Cl)cc2)CCC1` (stereo unspecified), for which, in assay [2] (at 57.5 µM (top of the series)), the activity change, negative = inhibition is 0.545% (inactive). Besides, the max response came out at 5.29% in assay [2] (setting [11]) and 6.62% in assay [2] (setting [12]).
For `Cc1ccc(-c2nc3ccc(C)cn3c2CC(=O)N(C)C)cc1`, the activity change, negative = inhibition in [2] (at 57.5 µM (top of the series)) is 1.62% (inactive). The max response in assay [2] (setting [11]) is 1.87%; in [2] (setting [12]), 4.31%.
Regarding `NCC(O)c1ccc(O)cc1` (stereo unspecified), the Potency result in assay [4], in [6] and in [7] was “inactive” throughout. In addition, in assay [5], the compound was called inactive. Besides, the activity change, negative = inhibition in [2] (at 57.5 µM (top of the series)) is 5.18% (inactive). The figures for the max response in [2] (setting [11]) and in assay [2] (setting [12]) were 15.4% and 23.7%, respectively.
As to `NCCc1cc(O)c(O)cc1O`, the activity change, negative = inhibition in [2] (at 57.5 µM (top of the series)) is 7.71% (inactive). Also, the max response was determined as 5.57% in [2] (setting [11]) and 16.6% in assay [2] (setting [12]).
On to `CN1CCN(C2=Nc3cc(Cl)ccc3Nc3ccccc32)CC1`, for which, in assay [1], the call was inactive. In addition, the activity change, negative = inhibition in assay [2] (at 25.7 µM (top of the series)) was 0.266% (inactive). Further, the max response in assay [2] (setting [11]) is -21%; in [2] (setting [12]), -18.6%.
As to `Nc1ccncc1`, the compound was called inactive in assay [8], in assay [9], in assay [1] and in [3]. The activity change, negative = inhibition in [2] (at 57.5 µM (top of the series)) was -5.36% (inactive) and 3.03% (inactive). Further, the max response in assay [2] (setting [11]) was -7.26% and -3.5%; in assay [2] (setting [12]), -10.8% and 8.53%.
Take `COC[C@H]1OC(=O)c2coc3c2[C@@]1(C)C1=C(C3=O)C2CCC(=O)[C@@]2(C)C[C@H]1OC(C)=O` (stereo partly specified): the compound was called inactive in assay [3].
As to `CCC(COC(=O)c1cc(OC)c(OC)c(OC)c1)(c1ccccc1)N(C)C` (stereo unspecified), the activity change, negative = inhibition in [2] (at 57.5 µM (top of the series)) was 6.16% (inactive). Also, the max response in assay [2] (setting [11]) is -7.6%; in [2] (setting [12]), -1.9%.
With `C=C(C)[C@H]1Cc2c(ccc3c2O[C@@H]2COc4cc(OC)c(OC)cc4[C@@H]2C3=O)O1`, in assay [3], the result was inactive.
For `Cc1ncc(CNC(=O)N(CCCl)N=O)c(N)n1`, the result in [8], in assay [9], in assay [1] and in [3] was inactive. In addition, in assay [2] (at 57.5 µM (top of the series)), the activity change, negative = inhibition is 4.94% (inactive). Besides, the results for the max response in assay [2] (setting [11]) and in assay [2] (setting [12]) were 9.89% and 18%, respectively.
Take `CCCN1CCC[C@@H]2Cc3[nH]ncc3C[C@H]21`: the outcome in assay [8], in [9] and in assay [1] was inactive. Further, the activity change, negative = inhibition in assay [2] (at 25.7 µM (top of the series)) is -0.566% (inactive); in assay [2] (at 57.5 µM (top of the series)) it was -0.922% (inactive). Also, the max response in [2] (setting [11]) is -11.1% and 10.4%; in assay [2] (setting [12]), -11.8% and 9.61%.
For the compound `CC(=O)[C@H]1CC[C@H]2[C@@H]3CC[C@H]4C[C@H](O)CC[C@]4(C)[C@H]3C(=O)C[C@]12C`, the outcome in [8], in [9], in assay [1], in assay [10] and in [3] was inactive.
